Source: PubChem BioAssay (National Center for Advancing Translational Sciences (NCATS))
GLP1R inv ag: inverse agonists of human GLP-1 receptor; HEK293 GLP-1R CRE-luciferase, luminescence, 24 h; GLP-1R form is constitutively active; Potency, µM (highest dose often 38.3 µM), without a hit: at the top dose activity change, negative = inhibition, hits mostly inhibitors; hit rate 1.6% among 410,000; AID 624417; also: % is scaled to controls: 0 for no effect and ±100 for the full control effect; nearly all actives have a fitted effect of over 55% in size
Target sequence (P43220 whole entry, looked up): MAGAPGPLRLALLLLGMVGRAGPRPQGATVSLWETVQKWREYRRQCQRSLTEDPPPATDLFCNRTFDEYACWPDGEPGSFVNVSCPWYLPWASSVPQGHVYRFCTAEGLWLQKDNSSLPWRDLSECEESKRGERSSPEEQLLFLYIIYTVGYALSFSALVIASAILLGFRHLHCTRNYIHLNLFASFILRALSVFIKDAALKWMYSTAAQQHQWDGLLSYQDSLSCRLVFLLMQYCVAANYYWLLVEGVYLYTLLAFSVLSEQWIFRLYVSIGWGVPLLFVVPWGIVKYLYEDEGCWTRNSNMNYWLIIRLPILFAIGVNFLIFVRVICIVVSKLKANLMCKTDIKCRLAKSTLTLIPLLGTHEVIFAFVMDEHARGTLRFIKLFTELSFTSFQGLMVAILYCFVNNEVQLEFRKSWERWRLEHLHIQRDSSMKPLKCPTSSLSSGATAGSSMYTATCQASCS
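GLP-1R inverse agonism mode: basal reporter luminescence in engineered HEK293 cells measured after one day of compound exposure at 37 deg C, with a 12 min room-temperature detection step.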
S2 tox: viability counter-screen for ATXN expression inhibitors. hit rate 0.49% among 400,000. Potency, µM (top dose mostly 56.7 µM), actives largely listed as cytotoxic. AID 651635. S2 cells (HEK-293 line with an ATXN2-luciferase reporter) viability, CellTiter-Fluor protease fluorescence, 24 h; also: nearly all actives have a fitted effect of over 40% in size
GLP1R ag: activates the human GLP-1 receptor | HEK293 GLP-1R CRE-luciferase, luminescence, 4-6 h; cells express a hypersensitive GLP-1R form | Potency, µM (top dose mostly 45.6 µM), without a hit: top-dose activation, usual class: activators | hit rate 0.007% among 380,000 | AID 624172; also: % of control where 0% means no effect
TGFb SMAD3 inh: inhibitors of TGF-b signaling. HepG2 CAGA-GFP TGF-b/SMAD3 reporter, GFP fluorescence, 18 h; TGF-beta stimulated, 500 pg/mL final. Potency, µM (top dose mostly 46.1 µM), for inactives: top-dose activity, negative = inhibition, most hits filed as inhibitors. hit rate 1.2% among 410,000. AID 588855; also: % is scaled to controls: 0 for no effect and ±100 for the full control effect; nearly all actives have a fitted effect of over 65% in size
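TGF-beta reporter screen: HEPG2 CAGA-GFP, 1% FBS, 500 pg/mL TGF-beta final, 18 h; per-cell GFP summed per well; curves fitted and categorized by class.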
ATXN2 expr inh: inhibitors of ATXN2 expression; HEK-293 ATXN2-luciferase reporter, luminescence, 24 h; Potency, µM (titrated, usually from 57 µM), for inactives: top-dose activity change, negative = inhibition, hits mostly inhibitors; hit rate 0.72% among 360,000; AID 1745845; also: % is scaled to controls: 0 for no effect and ±100 for the full control effect; nearly all actives have a fitted effect of over 55% in size
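qHTS (up to 57 uM final) was run with 24 h compound exposure of reporter cells at 37 °C. Each well was multiplexed: SteadyGlo luminescence measured ATXN2-luciferase expression after a fluorogenic Gly-Phe-AFC viability readout (25 uM final).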
HepG2 viability: counter-screen for TGF-b inhibitors: cytotoxicity in HepG2 cells. HepG2 CAGA-GFP viability, ATP luminescence, 18 h. Potency, µM (series often up to 46.1 µM), for inactives: at the top dose activity change, negative = cytotoxicity, most hits filed as cytotoxic. hit rate 0.76% among 410,000. AID 588856
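HepG2 CAGA-GFP cells (1000/well, DMEM with 1% FBS) received compound, then TGF-beta at 500 pg/mL final, and were incubated 18 hours at 37 degrees C. Viability was read by CellTiter-Glo luminescence. Media-only wells were set as complete cell-killing and DMSO as no toxicity.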
* hit, by the source's call; [ ] = dose if it differs, or a comment. This is a sample that favours compounds with a hit; in the whole collection about 3.7% have one here. Calls follow the shape of the dose curve; as a rule, active = well fitted curve in the direction sought with a large enough effect; inconclusive = small, poorly fitted or top-dose-only effect, or another doubt; inactive = no such curve, though single readings can be large; an effect the other way counts as inactive or inconclusive. Potency is read from the fitted curve at half-maximal effect.

`COc1cc2c(cc1O)[C@@H]1Cc3ccc(OC)c(O)c3CN1CC2` gave GLP1R inv ag 10µM*, S2 tox inactive, GLP1R ag -4%, TGFb SMAD3 inh -15%, ATXN2 expr inh -22% and HepG2 viability -18%.
`O=C1Nc2ccccc2/C1=C/c1nc2ccccc2c(=O)n1-c1ccc(O)cc1` gave GLP1R inv ag 10µM*, S2 tox inconclusive, GLP1R ag 9%, TGFb SMAD3 inh -7%, ATXN2 expr inh -33% and HepG2 viability -46%.
COC(=O)[C@@H]1[C@@H](C(=O)OC)C2(c3ccccc3-c3ccccc32)N(c2ccc(Cl)cc2)N1C#N was read as GLP1R inv ag 4µM*, S2 tox 7.1µM*, GLP1R ag -16%, TGFb SMAD3 inh inconclusive, ATXN2 expr inh 7.1µM* and HepG2 viability 11µM*.
`COc1cccc(C(C)(O)c2nc(-c3cccc(F)c3)cs2)c1` (configuration not stated) gave GLP1R inv ag inconclusive, S2 tox inactive, GLP1R ag -3%, TGFb SMAD3 inh -23%, ATXN2 expr inh -19% and HepG2 viability -18%.
`CN(C)C(=O)Oc1ccc(OCc2nc3ccccc3[nH]2)cc1` gave GLP1R inv ag 7.1µM*, S2 tox inactive, GLP1R ag -27%, TGFb SMAD3 inh 6%, ATXN2 expr inh inconclusive and HepG2 viability -92%.
Screening CCOc1cccc(CC(=O)NCc2ccc3c(c2)CCN3C(=O)c2cccc(C)c2)c1OCC returned GLP1R inv ag 9%, S2 tox 28µM*, GLP1R ag 1%, TGFb SMAD3 inh inconclusive, ATXN2 expr inh inconclusive and HepG2 viability -12%.
For CCc1ccc(C2CCNCC2)cc1 the results were S2 tox inactive and ATXN2 expr inh -16%.
Screening CCOC(=O)[C@]12Cc3cc(Cl)ccc3[C@H]1N(Cc1ccccc1)C(=O)c1cc(OC)ccc12 returned GLP1R inv ag inconclusive, S2 tox 13µM*, GLP1R ag -12% and ATXN2 expr inh 18µM*.
For Nc1ccccc1C(=O)OCC(=O)N1CCc2ccccc21 the results were GLP1R inv ag 3%, S2 tox inactive, GLP1R ag 2%, TGFb SMAD3 inh 27%, ATXN2 expr inh 65% and HepG2 viability -7%.
C=C/C=C/CC1=C(C)[C@@H](OC(=O)[C@@H]2[C@@H](/C=C(\C)C(=O)OC)C2(C)C)CC1=O (tested in a mixture with another compound) was read as GLP1R ag -3%.
Screening Cc1oc(-c2ccc(Cl)cc2)nc1CN1CCC(C(=O)NCCCN2CCN(c3cccc(Cl)c3)CC2)CC1 returned GLP1R inv ag inconclusive, TGFb SMAD3 inh 16µM* and HepG2 viability -23%.
Screening COc1ccc(C[C@@H]2c3cc(O)c(OC)cc3CCN2C)cc1O returned GLP1R inv ag -1%, S2 tox inactive, GLP1R ag -1%, TGFb SMAD3 inh 0%, ATXN2 expr inh 4% and HepG2 viability -9%.
For Cc1ccc(-n2c(/C=C/c3ccc(Br)s3)nc3ccccc3c2=O)cc1C the results were GLP1R inv ag 11µM*, TGFb SMAD3 inh 0% and HepG2 viability -26%.
`Nc1c(C(=O)Nc2ccc(F)c(Cl)c2)sc2nc3c(cc12)N1CCC3CC1` gave GLP1R inv ag inconclusive, S2 tox inactive, GLP1R ag -10%, TGFb SMAD3 inh inconclusive, ATXN2 expr inh inconclusive and HepG2 viability -28%.
Screening COc1ccc(-c2nc(CSCC(=O)N3CCN(c4ccc(F)cc4)CC3)c(C)o2)cc1 returned GLP1R inv ag inconclusive, TGFb SMAD3 inh -41% and HepG2 viability -4%.
O=c1c2ccccc2nc(/C=C/c2ccccc2)n1-c1ccc(O)cc1 was read as GLP1R inv ag 5.6µM*, S2 tox inconclusive, GLP1R ag 27%, TGFb SMAD3 inh inconclusive, ATXN2 expr inh -37% and HepG2 viability -28%.
Screening O=c1c2ccccc2nc(/C=C\c2cccc(Br)c2)n1-c1ccc(O)cc1 returned GLP1R inv ag 3%, TGFb SMAD3 inh 13µM* and HepG2 viability -105%.
`O=C(CCC1N=C2c3ccccc3N=C(SCc3cccc(Cl)c3)N2C1=O)N1CCN(c2ccccc2)CC1` (configuration not stated) gave GLP1R inv ag inconclusive, S2 tox inconclusive, TGFb SMAD3 inh 10µM*, ATXN2 expr inh -13% and HepG2 viability -29%.
`O=c1[nH]c2ccccc2n1C1CCN(C(c2cc3ccccc3o2)c2nnnn2Cc2ccccc2)CC1` (configuration not stated) gave GLP1R inv ag inconclusive, GLP1R ag -16%, TGFb SMAD3 inh inconclusive, ATXN2 expr inh 20µM* and HepG2 viability 6%.
For CCCN(CCC)c1c([N+](=O)[O-])cc(S(N)(=O)=O)cc1[N+](=O)[O-] the results were S2 tox 50µM*, GLP1R ag 10%[96 µM] and ATXN2 expr inh 50µM*.
Screening ClC[C@H]1CO1 (tested in a mixture with another compound) returned GLP1R ag 0%.
For C#CCN(C)[C@H](C)Cc1ccccc1 the results were GLP1R inv ag 9%, S2 tox inactive, GLP1R ag -1%, TGFb SMAD3 inh -21%, ATXN2 expr inh 2% and HepG2 viability -40%.
Screening CC[C@@H](O)C(C[C@@H](C)N(C)C)(c1ccccc1)c1ccccc1 returned S2 tox inconclusive and GLP1R ag 0%[96 µM].
`CCOC(=O)[C@]12Cc3cc(OC)ccc3[C@H]1N(CCC(=O)OC)C(=O)c1cc(OC)ccc12` gave GLP1R inv ag inconclusive, GLP1R ag -21% and ATXN2 expr inh inconclusive.
Screening Ic1ccccc1CN[C@@H]1C2CCN(CC2)[C@@H]1C(c1ccccc1)c1ccccc1 returned GLP1R inv ag inconclusive, S2 tox 22µM*, GLP1R ag -1%, TGFb SMAD3 inh inconclusive, ATXN2 expr inh inconclusive and HepG2 viability 11µM*.
